Drawing on PubChem BioAssay AID2284142 (EPA ToxCast), this text covers AC50 for one molecule.

The structures appear in SMILES notation. Activity calls are given as the source filed them. How the source made its calls: active means hit-call score of the fitted dose curve at least 0.9, where 1 is the maximum; inactive means score below 0.9.

As usually defined, the AC50 is the midpoint of the concentration-response curve, whichever way the signal moves.

Sequence of human Adenosine Receptor A1 Agonism, ADORA1 (gene 134) (P30542 whole entry, looked up): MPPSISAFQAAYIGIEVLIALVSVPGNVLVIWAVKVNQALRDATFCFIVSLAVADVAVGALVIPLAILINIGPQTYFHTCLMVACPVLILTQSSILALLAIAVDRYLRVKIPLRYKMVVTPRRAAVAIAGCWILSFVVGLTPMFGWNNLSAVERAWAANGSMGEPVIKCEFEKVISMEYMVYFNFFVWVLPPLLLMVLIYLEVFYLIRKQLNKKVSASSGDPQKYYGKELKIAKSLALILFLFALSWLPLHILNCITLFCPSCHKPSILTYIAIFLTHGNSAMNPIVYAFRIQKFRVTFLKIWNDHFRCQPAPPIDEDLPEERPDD

This assay deals with human Adenosine Receptor A1 Agonism, ADORA1 (gene 134) (UniProt P30542). As to the kind of experiment: ERF_FR_GPCR_hADORA1: Eurofins (ERF) G Protein-Coupled Receptor (GPCR) Radioligand Binding LeadHunter Assay for human Adenosine Receptor A1 Agonism. The method, then:
ERF_FR_GPCR_hADORA1 is a biochemical, single-readout assay that uses extracted gene-proteins in a cell-free assay. Measurements were taken 1 hour after chemical dosing in a 96-well plate. See A1 Human Adenosine GPCR Binding (Agonist Radioligand) Assay, Cerep.ERF_FR_GPCR_hADORA1 is an assay component calculated from the ERF_FR_GPCR_hADORA1 assay. It is designed to measure radioligand binding using a type of binding reporter as detected by scintillation counting with radiometry technology.Data from the assay component ERF_FR_GPCR_hADORA1 was analyzed at the assay endpoint, ERF_FR_GPCR_hADORA1, in the positive analysis fitting direction relative to DMSO as the negative control and baseline of activity. Using a type of binding reporter, […] activity can be used to understand changes in binding as they relate to gene ADORA1. To generalize the intended target to other relatable targets, this assay endpoint is annotated to the gpcr intended target family, where the subfamily is adenosine.
2) Dose Response: 90 ul of 10 mM stock -OR- 1 mg (pre-weighed) for a top concentration at 10 uM.
Turning to `O=C(/C=C/c1ccc(O)cc1)CC(=O)/C=C/c1ccc(O)cc1`, the AC50 is 1.92 µM (active).
